Among the data in PubChem BioAssay (NCATS) are Potency values, retold here.

Records with an inconclusive call do not appear. Calls of active or inactive are those of the source. Calls follow the shape of the dose curve; as a rule, active = well fitted curve in the direction sought with a large enough effect; inconclusive = small, poorly fitted or top-dose-only effect, or another doubt; inactive = no such curve, though single readings can be large; an effect the other way counts as inactive or inconclusive.

In assay [1] the target is Phospholipid hydroperoxide glutathione peroxidase GPX4 (Homo sapiens) (UniProt P36969). As to the kind of experiment: Primary qHTS Assay for Inhibitors of Recombinant Selenoprotein Glutathione Peroxidase 4 (GPX4) (AID 1845192). Also: nearly all actives have a fitted effect of over 65% in size. Also: potency is read from the fitted curve at half-maximal effect. An outline of the steps:
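qHTS, GR-coupled: GPX4 200 nM + cpd 30 min RT → GSH 1 mM, NADPH 0.5 mM, GR 100 nM → CHP 0.5 mM start; fluor 340/450 at t0 and t15 min; no-enzyme wells as control.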

Assay [2] addresses Luciferin 4-monooxygenase (Photinus pyralis) (UniProt P08659). As to the kind of experiment: Primary firefly luciferase (FLuc) qHTS assay for identification of artifact compounds. (AID 1845220). Also: nearly all actives have a fitted effect of over 60% in size. In short, it runs like this:
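Reaction readout was CCD-imaged luminescence, taken 5 min after adding 10 nM purified firefly enzyme to compound-treated wells holding 10 uM luciferin and ATP in pH 7.6 buffer.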
(In qHTS, concentration-response curves come from the screen itself.)

Assay [3] is described as follows: Primary fluorescence-based thiol-reactive (MSTI) qHTS assay for identification of artifact compounds. (AID 1845221). Also: nearly all actives have a fitted effect of over 65% in size. Also: potency is read from the fitted curve at half-maximal effect. In short, it runs like this:
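MSTI probe at 4 uM final in 2% DMSO/PBS pH 7.4; compounds, 1 h at room temperature in dark. Fluorescence Ex/Em 525/598 nm, normalised to Acetyl-MSTI and MSTI, fitted to 4-parameter Hill.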

For assay [4], the system named is Nanoluciferase (engineered Oplophorus gracilirostris luciferase). Description: Primary Nanoluciferase (NLuc) qHTS assay for identification of artifact compounds. (AID 1845222).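 Also: NLuc secreted into diluted conditioned medium of S16 cells; series mostly up to about 54 µM.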 In short, it runs like this: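 Concentration-response data were obtained by luminescence after 5 min with Nano-Glo substrate at 1:100. The enzyme was diluted S16 NLuc-expressing cell medium, preincubated with compound for 15 min at RT. Curves were fitted with a 4-parameter Hill model.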

Assay [5] in a line: Primary redox qHTS assay for identification of artifact compounds. (AID 1845223). Also: potency is read from the fitted curve at half-maximal effect. An outline of the steps:
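Redox-cycling detection via DTT (250 uM final) oxidation coupled to Amplex Red (25 uM)/HRP (250 mU/mL) in HBSS. 15 min preincubation plus 30 min after DTT, room temperature. Ex/Em 525/598 nm; 4-parameter Hill fit against DMSO and 10 uM DA3003.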

Phospholipid hydroperoxide glutathione peroxidase GPX4 (Homo sapiens), sequence (P36969 whole entry, looked up): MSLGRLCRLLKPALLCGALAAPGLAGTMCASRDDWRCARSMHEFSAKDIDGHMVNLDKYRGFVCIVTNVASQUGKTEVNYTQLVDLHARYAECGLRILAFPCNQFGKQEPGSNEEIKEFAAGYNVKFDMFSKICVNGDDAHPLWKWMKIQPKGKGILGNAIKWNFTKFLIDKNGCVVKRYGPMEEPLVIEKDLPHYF

For `N#Cc1ccc(Nc2nc(-c3ccc(O)cc3O)cs2)cc1C(F)(F)F`, the Potency result in assay [1], in assay [2] and in assay [4] was “inactive” in each case. In assay [3], the Potency was 2.99 µM (active).
With `C=C(NC(=O)C(=C)NC(=O)c1csc(C2=NC3c4csc(n4)C4NC(=O)c5csc(n5)C(C(C)(O)C(C)O)NC(=O)C5CSC(=N5)/C(=C/C)NC(=O)C(C(C)O)NC(=O)c5csc(n5)C3(CC2)NC(=O)C(C)NC(=O)C(=C)NC(=O)C(C)NC(=O)C(C(C)CC)NC2C=Cc3c(C(C)O)cc(nc3C2O)C(=O)OC4C)n1)C(N)=O` (stereo unspecified), the Potency entry in assay [1], in assay [2], in assay [3] and in assay [4] was “inactive” throughout.
In the case of `O=C(Nc1ccc(-c2ccnc(Nc3ccc(N4CCOCC4)cc3)n2)cc1)C1CCCN1` (stereo unspecified), the Potency entry in assay [1], in assay [2], in assay [4] and in assay [5] was “inactive” throughout. Besides, the Potency in assay [3] is 11.9 µM (active).
With `CC[C@H]1OC(=O)[C@H](C)[C@@H](O[C@H]2C[C@@](C)(OC)[C@@H](O)[C@H](C)O2)[C@H](C)[C@@H](O[C@H]2O[C@H](C)C[C@H](N(C)C)[C@H]2O)[C@](C)(O)C[C@@H](C)C(=O)[C@H](C)[C@@H](O)[C@]1(C)O`, the Potency result in assay [1], in assay [2], in assay [3], in assay [4] and in assay [5] was “inactive” in each case.
As to `Cc1c(Cl)cccc1S(=O)(=O)Nc1nc(NCCc2ccccc2)nc2c1CN(Cc1ccccc1)CC2`, the Potency result in assay [1], in assay [2], in assay [3] and in assay [4] was “inactive” in each case.
Consider `CCn1c(N)c(C(=O)NC)c(=O)c2ccc(C#CC(C)(O)COC)nc21` (stereo unspecified), for which the Potency entry in assay [1], in assay [2], in assay [3], in assay [4] and in assay [5] was “inactive” throughout.
As to `CCCCCCOC(=O)/N=C(\N)c1ccc(NCc2nc3cc(C(=O)N(CCC(=O)OCC)c4ccccn4)ccc3n2C)cc1`, the Potency entry in assay [1], in assay [2], in assay [3], in assay [4] and in assay [5] was “inactive” each time.
As for `Cc1nc(NC(=O)N2CCCC2C(N)=O)sc1-c1ccnc(C(C)(C)C(F)(F)F)c1` (stereo unspecified), the Potency result in assay [1], in assay [2], in assay [3], in assay [4] and in assay [5] was “inactive” in each case.
On to `CN(C)C(CCOc1cccc2ccccc12)c1ccccc1` (stereo unspecified), for which the Potency result in assay [1], in assay [2], in assay [3] and in assay [4] was “inactive” throughout.
Turning to `CN(CC1COCCO1)S(=O)(=O)Nc1ccc2ccc3ncc(-c4cnn(C)c4)cc3c(=O)c2c1` (stereo unspecified), the Potency result in assay [1], in assay [2], in assay [3], in assay [4] and in assay [5] was “inactive” each time.
On to `O=C(CCCN1CCC(n2c(=S)[nH]c3ccccc32)CC1)c1ccc(F)cc1`, for which the Potency in assay [1] is 4.47 µM (active).
With `O=C(Nc1ccccc1C(=O)NC1CCCCNC1=O)c1cc2ccccc2s1` (stereo unspecified), the Potency entry in assay [3], in assay [4] and in assay [5] was “inactive” throughout.
Consider `NS(=O)(=O)c1ccc(N2N=C(c3ccccc3)CC2c2ccccc2)cc1` (stereo unspecified), for which the Potency in assay [1] was 16.1 µM (active). Besides, the Potency entry in assay [3], in assay [4] and in assay [5] was “inactive” throughout.
As to `CC[C@@H](Nc1c(Nc2cccc(C(=O)N(C)C)c2O)c(=O)c1=O)c1cc(C(C)C)co1`, the Potency result in assay [1], in assay [4] and in assay [5] was “inactive” each time. Further, the Potency in assay [3] was 2.38 µM (active).
For `COc1cc2ncc(-c3ccccc3)nc2cc1OC`, in assay [1], the Potency was 20.2 µM (active). Moreover, the Potency entry in assay [3], in assay [4] and in assay [5] was “inactive” each time.
`O=C(c1ccc(F)cc1)N1CCCC(c2nc(-c3ccc(F)cc3)no2)C1` (stereo unspecified): the Potency entry in assay [1], in assay [2], in assay [3] and in assay [5] was “inactive” throughout.
For the compound `O=C(O)CSc1cc(NS(=O)(=O)c2ccc(Br)cc2)c2ccccc2c1O`, the Potency entry in assay [1] and in assay [2] was “inactive” throughout. Also, the Potency is 0.474 µM (active) in assay [3] and 5.32 µM (active) in assay [5].
For `Cc1cc2occ(CN(C)CCN(C)Cc3cn(-c4cccc(C(F)(F)F)c4)c4ccccc34)c(=O)c2cc1C`, the Potency result in assay [1], in assay [2], in assay [4] and in assay [5] was “inactive” in each case.
`Cc1nc2cc(C(=O)NCc3ccccn3)nn2c(C)c1Cc1cccc(Cl)c1`: the Potency entry in assay [2], in assay [3], in assay [4] and in assay [5] was “inactive” each time.
For the compound `CC(=O)O[C@@]12CO[C@@H]1C[C@H](O)[C@@]1(C)C(=O)[C@H](O)C3=C(C)[C@@H](OC(=O)[C@H](O)[C@@H](NC(=O)OC(C)(C)C)c4ccccc4)C[C@@](O)([C@@H](OC(=O)c4ccccc4)C12)C3(C)C` (stereo partly specified), the Potency result in assay [1], in assay [2], in assay [3], in assay [4] and in assay [5] was “inactive” in each case.
Turning to `CC(=O)Nc1nc(C)c(-c2nc(N3CCCC(O)C3)no2)s1` (stereo unspecified), the Potency result in assay [2], in assay [3], in assay [4] and in assay [5] was “inactive” in each case.
In the case of `CCOC(=O)N1c2ccc(C(F)(F)F)cc2C(N(Cc2cc(C(F)(F)F)cc(C(F)(F)F)c2)C(=O)OC)CC1CC` (stereo unspecified), the Potency result in assay [1], in assay [2], in assay [4] and in assay [5] was “inactive” throughout.
As to `O=C(Nc1ccccc1Br)NC1CCN(c2ccc(C(F)(F)F)cn2)C1` (stereo unspecified), the Potency result in assay [1], in assay [2], in assay [3], in assay [4] and in assay [5] was “inactive” in each case.
